Compound activity (PubChem BioAssay)
This is a sample that favours compounds with a hit; in the whole collection about 1.7% have one here.
PTHR1 ag – agonists of human PTHR1 parathyroid hormone receptor; HEK293 GP2 PTHR1 cells, GloSensor cAMP luminescence, 1 h; AID 743266; Q03431; Potency, µM (top dose mostly 115 µM), for the others: at the highest dose activation, most hits filed as activators; 410,000 compounds, 0.075% hits; also: nearly all actives have a fitted effect of over 55% in size
Target sequence (Q03431 whole entry, looked up): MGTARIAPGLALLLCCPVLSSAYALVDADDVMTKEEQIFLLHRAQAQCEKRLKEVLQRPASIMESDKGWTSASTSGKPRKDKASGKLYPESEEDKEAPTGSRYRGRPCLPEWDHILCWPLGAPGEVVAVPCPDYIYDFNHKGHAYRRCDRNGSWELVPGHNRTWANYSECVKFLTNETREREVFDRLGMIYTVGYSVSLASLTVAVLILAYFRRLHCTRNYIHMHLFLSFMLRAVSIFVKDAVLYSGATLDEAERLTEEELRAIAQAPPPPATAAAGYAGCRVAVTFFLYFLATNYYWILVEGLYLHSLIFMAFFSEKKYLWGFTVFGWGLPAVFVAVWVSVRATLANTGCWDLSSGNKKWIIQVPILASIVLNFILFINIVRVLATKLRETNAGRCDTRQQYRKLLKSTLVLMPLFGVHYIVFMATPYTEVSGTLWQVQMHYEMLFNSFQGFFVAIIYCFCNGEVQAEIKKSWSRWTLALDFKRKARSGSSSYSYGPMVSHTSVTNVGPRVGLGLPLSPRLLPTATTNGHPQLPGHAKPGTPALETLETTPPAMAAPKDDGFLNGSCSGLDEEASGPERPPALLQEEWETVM
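HEK-293-derived GP2 cells expressing PTHR1 and a GloSensor cAMP reporter, 3,000/well, plated overnight, given luciferin plus IBMX (each 0.5 mM as added) for 1 h at 37 °C, then compound for 1 h at 37 °C. Luminescence was read after 15 min at room temperature.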
GLP1R inv ag – acts as inverse agonist at human GLP-1 receptor; P43220; HEK293 GLP-1R CRE-luciferase, luminescence, 24 h; GLP-1R form is constitutively active; Potency, µM (top dose mostly 38.3 µM), inactives show at the top dose activity change, negative = inhibition, most hits filed as inhibitors; 410,000 compounds, 1.6% hits; AID 624417; also: % is scaled to controls: 0 for no effect and ±100 for the full control effect; nearly all actives have a fitted effect of over 55% in size
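Inverse agonism was detected as reduced cAMP-driven luciferase luminescence after 24 h compound treatment. The cells were HEK293 clones expressing constitutively active human GLP-1R with the reporter. Reporter-only and GPR119 cell lines served as counterscreen controls.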
GLP1R ag – agonists of human GLP-1 receptor; AID 624172; Potency, µM (doses to about 45.6 µM), without a hit: at the top dose activation, hits mostly activators; HEK293 GLP-1R CRE-luciferase, luminescence, 4-6 h; cells express a hypersensitive GLP-1R form; 380,000 compounds, 0.007% hits; also: % of control where 0% means no effect
GLP1R cytotox – cytotoxicity in counter-screen for GLP-1R inverse agonists; HEK293 cAMP-luciferase reporter cells, luminescence, 24 h; Potency, µM (series often up to 38.3 µM), for the others: at the highest dose activity change, negative = inhibition, actives largely listed as inhibitors; 410,000 compounds, 0.13% hits; AID 624418;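 also: loss of luciferase light is scored as toxicity; % is scaled to controls: 0 for no effect and ±100 for the full control effect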
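Here, cytotoxicity is scored as loss of luminescence. The MLSMR collection was tested on cells seeded in medium containing 10% Nu serum, with a 24 hr compound exposure preceded by 12 hours of culture.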
An asterisk follows results filed as active; i = inactive; u = inconclusive; x = no result shown; [ ] = another dose, or the depositor's remark. Calls follow the shape of the dose curve; as a rule, active = well fitted curve in the direction sought with a large enough effect; inconclusive = small, poorly fitted or top-dose-only effect, or another doubt; inactive = no such curve, though single readings can be large; an effect the other way counts as inactive or inconclusive. Potency is read from the fitted curve at half-maximal effect.

SMILES	PTHR1 ag	GLP1R inv ag	GLP1R ag	GLP1R cytotox
O=c1[nH]cnc2c1ncn2C1CCC(CO)O1 (configuration not stated)	-20.5%	26.7%	5.6%	2.5%
O=C(NC1CC1)c1ccc2c(c1)N(Cc1ccccc1)CCS2	-11.3%	8.91µM*	-0.9%	-1.9%
COc1cc(C)cc2oc(=O)c(CC(=O)N3CCN(C(=O)C4COc5ccccc5O4)CC3)c(C)c12 (configuration not stated)	-15.9%	10µM*	-6.1%	-15.7%
CCOc1ccc(NCc2nnc(SCc3ccc(Cl)cc3)n2-c2ccccc2)cc1	-11.1%	10µM*	-7.1%	-9.8%
COc1ccc(C(=O)Nc2ccncc2)cc1OC	-20.0%[57.5 µM]	158.5%	12.1%	9.2%
Cc1ccc(S(=O)(=O)N2CCOCC2)cc1NC(=O)CN1CCC(Cc2ccccc2)CC1	-28.3%	7.08µM*	10.1%	-6.6%
O=C(NCc1ccccc1)c1ccc2c(c1)N(Cc1ccc(F)cc1)CCS2	-9.0%	5.62µM*	x	-1.5%
Cc1cc(C)c2sc(N(CCN(C)C)C(=O)c3c(F)cccc3F)nc2c1	-26.3%	7.08µM*	12.1%	-14.3%
Cc1c(C)n(Cc2ccccc2)c2ccc(C(=O)N3CCN(c4ccc(F)cc4)CC3)cc12	i	u	x	5.4%
CCOC(=O)C(C)N1C(=O)S/C(=C/c2cc(C)n(-c3ccccn3)c2C)C1=O (configuration not stated)	-53.9%	10µM*	0.0%	-34.4%
CC(NC(=O)c1ccc(-c2ccccc2)cc1)C(c1ccccc1)N1CCOCC1 (configuration not stated)	-9.4%	2µM*	6.5%	-15.7%
Cn1/c(=N/NC(=O)c2ccccc2Br)sc2ccccc21	-3.6%	2.1%	5.3%	2.8%
O=C(CC1CC2CCC1C2)OCC(=O)c1c[nH]c2ccccc12 (configuration not stated)	-25.7%	10µM*	3.5%	-20.6%
O=C(Cc1ccccc1)Nc1ccc(NC(=O)c2cccs2)cc1Cl	i	24.0%	-1.9%	-14.4%
O=C(c1ccc(OC2CCN(Cc3ccc(C(F)(F)F)cc3)CC2)cc1)N1CCCCC1	-23.2%	u	6.2%	-4.4%
COc1ccc(N(Cc2ccccc2)C(=O)c2nc(SC)ncc2Cl)cc1	-7.0%	11.2µM*	x	4.3%
Cc1cc(C)cc(Nc2nc(-c3ccc(S(=O)(=O)N4CCCC4)cc3)cs2)c1	-63.9%	3.55µM*	1.4%	-17.8%
Cc1cc(C)n2nc(N)c(N=Nc3ccccc3)c2n1	-3.2%	-6.6%	16.3%	10µM*
CO/N=C(/CNC(=O)c1cccc(Cl)c1)c1ccc(Cl)cc1	i	11.2µM*	1.4%	28.0%
COc1ccccc1-c1c(-c2ccc(O)cc2O)n[nH]c1C(F)(F)F	-18.6%	11.2µM*	-2.9%	-15.4%
Cc1c(CNC(=O)c2c([N+](=O)[O-])cnn2C)cnn1C	-14.7%	-7.9%	4.3%	-0.8%
Cc1cccc(C2c3[nH]c4ccccc4c3CCN2C(=O)Cc2nc(-c3ccccc3)n[nH]2)n1 (configuration not stated)	-9.3%	11.2µM*	17.3%	-26.0%
O=C(NC(=S)Nc1ccccn1)c1ccccc1	-61.0%	10µM*	-7.2%	u
O=C(CC(c1ccccc1)(c1ccccc1)c1ccccc1)N[C@@H](Cc1ccccc1)C(=O)O	i	u	-2.1%	1.9%
Nc1[nH]c(C(=O)c2ccccc2)c(-c2ccccc2Br)c1C(=O)c1ccccc1	-15.7%	27.2%	6.3%	5.0%
SMILES	PTHR1 ag	GLP1R inv ag	GLP1R ag	GLP1R cytotox
COc1ccccc1/C(C)=N/NC(=S)NCc1ccccc1	i	2.51µM*	18.1%	5.01µM*
Cc1nn(-c2ccc(N3CCCCC3)nn2)c(C)c1CCC(=O)Nc1cc(F)ccc1F	-76.3%	u	-5.0%	-17.4%
CN(C(=O)c1ccccc1OCc1ccc(F)cc1)c1c(N)n(Cc2ccccc2)c(=O)[nH]c1=O	-3.6%	2.5%	-11.1%	1.1%
S=c1[nH]cnc2sc(-c3ccccc3)cc12	-18.6%	-6.0%	1.4%	5.62µM*
O=C(C[C@H]1C(=O)N(CCc2ccccc2)C[C@@H]1Cc1ccccc1)Nc1ccc(Br)cc1	-51.5%	7.94µM*	-5.9%	-24.3%
COC(=O)c1cc(=O)n(Cc2cccs2)c(=Nc2ccc(F)cc2)s1	-3.7%	3.55µM*	-5.0%	u
O=C(NC(c1ccc(F)cc1)c1ccc2ccccc2n1)C1CCN(Cc2ccc(Oc3ccccc3)cc2)CC1 (configuration not stated)	u	u	-1.3%	-27.8%
O=C(Nc1cccc(NC(=O)c2cc([N+](=O)[O-])ccc2Cl)n1)c1cc([N+](=O)[O-])ccc1Cl	-20.2%	3.98µM*	17.9%	u
C=CCOc1c(Br)cc(CNc2ccc(NC(=O)CCC)cc2)cc1OCC	-3.8%[57.5 µM]	8.91µM*	-2.2%	-11.8%
CCCCNC(=O)c1ccccc1NC(=O)CCSc1ccccc1	-21.2%[57.5 µM]	10µM*	24.3%	5.3%
Cc1ccc([C@@H]2CC=C(C(=O)O)[C@H](c3ccc(Br)cc3)N2S(=O)(=O)c2ccccc2C)cc1	-35.5%	11.2µM*	-0.8%	-11.2%
[O-][n+]1ccccc1SCc1ccccc1	0.0%	19.6%	1.7%	3.2%
CCCCCOC(=O)CC(C(=O)OCCCCC)N1CCCCC1 (configuration not stated)	i	12.6µM*	10.1%	12.3%
C/C(=N\NC(=O)CN(c1ccccc1)S(C)(=O)=O)c1ccccc1O	i	5.01µM*	-4.9%	-11.5%
COc1ccc2c(c1)C=C(CN1CCC(CO)(CCc3ccccc3)CC1)CO2	-3.1%	u	22.4%	1.0%
CC(C)(C)n1nnnc1C(c1cccnc1)N(Cc1ccccc1)Cc1ccco1 (configuration not stated)	i	108.0%	-0.5%	63.2%
COc1cc(/C=N/Nc2nc(Nc3ccc(C)cc3)nc(-n3nc(C)cc3C)n2)cc(OC)c1OC	i	u	6.9%	4.47µM*
Cc1nc(N2CCN(c3ccccn3)CC2)c2c(C)c(C(=O)Nc3ccc(Br)cc3C)sc2n1	-5.9%	7.2%	-0.3%	-6.2%
Fc1cccc(-c2cc3nc(-c4ccccc4)cc(N4CCC5(CC4)OCCO5)n3n2)c1	-11.1%	u	-10.2%	11.9%
Cc1nc2ccccc2n1CC(O)Cn1c2ccccc2c2ccccc21 (configuration not stated)	15.8µM*	9.2%	0.0%	10.8%
Cc1ccc(N(C)S(=O)(=O)c2cccc(C(=O)N(C)Cc3cnn(-c4ccccc4)c3)c2)cc1	-39.1%	u	15.9%	-23.4%
Cc1ccc(CNC(=O)CCCn2c(=O)c3ccccc3n(Cc3ccccc3Cl)c2=O)cc1	u	4.7%	-0.5%	5.9%
COc1ccc(-c2cc3nc(-c4ccccc4)cc(N4CCCC(O)C4)n3n2)cc1 (configuration not stated)	i	u	2.9%	3.2%
CC(C)(C)c1ccc(C2CC2C(=O)N/N=C\c2ccc[nH]2)cc1 (configuration not stated)	-29.3%	1.12µM*	10.9%	u
CCN1CC(CN(C)Cc2nc(-c3ccc(OC)c4ccccc34)oc2C)CC1=O (configuration not stated)	-1.7%	10µM*	15.3%	u
